Cruzain inh Det = blocks cruzain activity in presence of Triton detergent. purified cruzain, Z-FR-AMC fluorescence, 0.01% Triton. hit rate 0.43% among 200,000. Potency, µM, inactives show max response, negative = inhibition, usual class: inhibitors. P25779. AID 1478;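 further: plate controls were neutral wells for no effect and buffer without enzyme for full effect; nearly all actives have a fitted effect of over 40% in size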
Target sequence (P25779 123-467 limits assumed): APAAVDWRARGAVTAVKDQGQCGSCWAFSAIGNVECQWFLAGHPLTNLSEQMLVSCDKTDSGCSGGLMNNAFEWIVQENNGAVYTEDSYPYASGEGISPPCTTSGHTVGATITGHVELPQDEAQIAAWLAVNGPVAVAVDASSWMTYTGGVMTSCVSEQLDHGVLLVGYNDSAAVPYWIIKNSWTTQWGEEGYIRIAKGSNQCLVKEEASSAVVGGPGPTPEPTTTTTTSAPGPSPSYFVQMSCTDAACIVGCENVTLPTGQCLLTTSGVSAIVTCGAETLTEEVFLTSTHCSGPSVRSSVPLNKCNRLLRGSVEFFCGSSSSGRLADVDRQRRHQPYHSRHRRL
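Enzyme 1.5 nM, Z-FR-AMC 2 uM, NaOAc 100 mM pH 5.5, DTT 5 mM, Triton X-100 0.01%; 15 min RT compound preincubation; kinetic ex360/em450, 60 s delta.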
Cruzain noTriton = blocks cruzain activity in detergent-free assay; purified cruzain, Z-FR-AMC fluorescence, no detergent; Potency, µM, inactives show max response, negative = inhibition, most hits filed as inhibitors; hit rate 2.3% among 200,000;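 further: plate controls were enzyme without inhibitor for no effect and buffer without enzyme for full effect; nearly all actives have a fitted effect of over 40% in size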
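Purified cruzain at 1.5 nM, pre-incubated 15 min with compound at room temperature in 100 mM sodium acetate pH 5.5, 5 mM DTT, 0.00005% Triton X-100. Reaction started with 2 uM Z-FR-AMC; AMC fluorescence increase over 60 s gives rate.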
* marks the source's active call; other numbers are inactive results; ? = inconclusive. In the library only some 2.4% were active in any assay of this set; here they are far more common. The call rests on the fitted dose curve; in most records, active means well fitted curve in the direction sought with a large enough effect; inconclusive means small, poorly fitted or top-dose-only effect, or another doubt; inactive means no such curve, though single readings can be large; an effect the other way counts as inactive or inconclusive. Potency means the concentration at half of the fitted maximal effect.

SMILES	Cruzain inh Det	Cruzain noTriton
CC(=O)c1cccc(NC(=O)c2cc(-c3ccc(C)cc3)on2)c1	1%	25µM*
COc1ccccc1-c1noc(-c2ccc(N3CCOCC3)c([N+](=O)[O-])c2)n1	-5%	-4%
O=C(C[n+]1ccc2ccccc2c1)Nc1cc(C(F)(F)F)ccc1Cl	-2%	4%
CCC(C)(C)NC(=O)C1CCN(S(=O)(=O)c2c(C)noc2/C=C/c2ccc(C)cc2)CC1	-2%	-1%
CC1CCC(NC(=O)Cn2ncc3c4ccccc4n(Cc4ccc(Cl)cc4)c3c2=O)CC1 (stereo unspecified)	-2%	2%
COc1ccc(N2CCN(c3oc(/C=C/c4cccc(OC)c4)nc3C#N)CC2)cc1	4%	6%
Cc1csc(NC(=O)Nc2ccc(Cl)cc2)n1	0%	?
Cc1ccc(NC(=O)C2CCN(C(=O)c3cnn(-c4ccccc4)c3-n3cccc3)CC2)cc1	-4%	?
Cc1ccccc1NC(=O)Cn1nnc(C(=O)NCc2ccco2)c1N	0%	4%
CCc1cccc(NC(=O)Cn2c(=O)n3nc(-c4cccc(F)c4)nc3c3ccccc32)c1	-2%	-14%
COc1cc(NC(=O)Cc2c(C(=O)O)c(C)cn2C)cc(OC)c1	-2%	-4%
COc1cccc(/C=N/NC(N)=S)c1OS(=O)(=O)c1ccccc1	14µM*	5µM*
Cc1ccc(NC(=S)N(Cc2cccs2)Cc2cc3cc(C)ccc3[nH]c2=O)cc1	-6%	16µM*
NS(=O)(=O)c1ccc(NC(=O)Nc2ccccc2F)cc1	4%	1%
COc1ccc(OC)c(NC(=O)c2ccc3c(=O)n(CCc4ccccc4)c(=S)[nH]c3c2)c1	1%	10µM*
CC(=O)c1cccc(NC(=O)c2sc(-n3nc(C)c(Cc4ccc5c(c4)OCO5)c3C)nc2C)c1	1%	-4%
O=C(CSc1nnc2c(n1)[nH]c1ccccc12)Nc1ccc2c(c1)OCO2	-6%	25µM*
Cc1ccc(NS(=O)(=O)c2cccc(C(=O)N/N=C/c3c(C)nn(-c4ccccc4)c3N3CCCC3)c2)c(C)c1	-2%	32µM*
COc1cc(/C=C/C(=O)Nc2ccc(N3CCCCC3)c(S(=O)(=O)Nc3ccccc3Cl)c2)cc(OC)c1OC	-2%	13%
Cc1cccc(OCCCn2c(CCNC(=O)C(C)C)nc3ccccc32)c1	-2%	16%
O=c1c2ccccc2nnn1CSc1nc2ccccc2c(=O)n1Cc1ccco1	-2%	10µM*
CCOc1ccc(C(=O)NCC(=O)OCC(=O)Nc2ccccc2OCC)cc1	-26%	-7%
Cc1cccc(-c2nn3c(=O)cc(CN4CCN(S(=O)(=O)c5ccc(Cl)cc5)CC4)nc3s2)c1	0%	-3%
CCCNc1cc(C)c(C#N)c2nc3ccccc3n12	4%	13%
COc1cc(OC)cc(N2C(=O)N(CC(=O)c3ccc(F)cc3)c3ccccc3S2(=O)=O)c1	0%	?
SMILES	Cruzain inh Det	Cruzain noTriton
CCC(C)C(=O)Nc1nc(C)c(-c2csc(Nc3ccc(Cl)cc3)n2)s1 (stereo unspecified)	0%	4µM*
O=[N+]([O-])c1ccccc1C1Nc2cccc3cccc(c23)N1	-3%	?
Cc1cc(C)c2c(-c3ccc(-c4ccc(C(F)(F)F)cc4)cc3)cc(=O)oc2c1	5%	25µM*
COc1ccc(CNC(=O)CCC2N=C3c4ccccc4N=C(SCc4ccc(F)cc4)N3C2=O)cc1 (stereo unspecified)	-5%	?
O=C(COC(=O)c1cc(-c2ccccc2)nc2ccccc12)Nc1ccc2c(c1)OCO2	-4%	?
Cc1[nH]c2ccccc2c1C1(O)C(=O)N(Cc2ccccc2)c2ccc(Cl)cc21 (stereo unspecified)	-11%	?
COc1ccc(OCc2nc3c4c(-c5ccc(OC)cc5)c(-c5ccc(OC)cc5)oc4ncn3n2)cc1	-1%	-7%
CCC(C(=O)N1CCN(c2ccccc2F)CC1)n1nc(C)c2sc3ccccc3c2c1=O (stereo unspecified)	-3%	21%
COc1ccc(NC(=O)c2oc3ccccc3c2NC(=O)C23CC4CC(CC(C4)C2)C3)c(OC)c1	0%	?
CCN(CC)c1ccc(/C=N/N=C(c2ccccc2)c2ccccc2)c(O)c1	-5%	25µM*
CC1(C)CC(=O)C(C(c2cccc(O)c2O)C2C(=O)CC(C)(C)CC2=O)C(=O)C1	3%	-7%
O=C(Nc1ccc(Nc2ccc3c(c2)C(=O)c2ccccc2C3=O)c2c1C(=O)c1ccccc1C2=O)c1ccccc1	2%	11%
Cc1cccc(NC(=O)Nc2cccs2)c1C	-8%	-10%
Cc1ccccc1OCC(=O)NC(=S)Nc1ccc2c3c(cccc13)CC2	-1%	7.9µM*
CCc1ccccc1N1CSC2=C(C#N)C(c3ccccc3F)CC(=O)N2C1 (stereo unspecified)	-4%	25µM*
COc1ccc(C2=Nn3c(nnc3-c3ccccc3)SC2)cc1OC	7%	-2%

Compound activity: PubChem, National Center for Advancing Translational Sciences (NCATS)
